{"source": "PubChem BioAssay AID1508645", "about": "(National Center for Advancing Translational Sciences (NCATS), 2021)", "note": "Records with an inconclusive call do not appear. Where a call stands in place of a potency, no number is given. Active and inactive are the calls of the source. Calls follow the shape of the dose curve; as a rule, active = well fitted cell-killing curve with a large enough effect; inconclusive = small, poorly fitted or top-dose-only effect, or effect the other way; inactive = no such curve, though single readings can be large or run the other way."}
{"assay": "Cell viability assay in S16 Pmp22-HiBiT cells", "conditions": "S16 Schwann Pmp22-HiBiT viability, CellTiter-Glo, 24 h; series mostly up to 27.9 µM", "text": "Assay Provider: Jim Inglese Ph.D. National Center for Advancing Translational Science, National Institutes of Health, Rockville, MD CMT is a heterogeneous group of neurological disorders that affect approximately 1 in 2,500 people. In particular, the most common form of CMT, CMT1A is genetically linked to the duplication of the PMP22 gene which leads to Schwann cell overexpression, thus manifesting itself as a typical case of dose-sensitive diseases. To identify small molecule compounds that can mediate the expression of PMP22 we developed a phenotypic assay screening strategy by utilizing genome editing techniques to construct Schwann cell lines containing novel reporter technology to monitor the transcriptional or translational regulation of PMP22. For high sensitivity we use a bioluminescent reporter system embedded in the 3' UTR of the PMP22 gene (S16(c9) Pmp22-F2sN) to identify compounds that inhibit gene expression. […] We can further discriminate the effect of all transcriptionally active molecules on PMP22 translation or stability with an assay that incorporates a short NLuc peptide (HiBiT) at the C-terminus of expressed PMP22 (S16(f8) PMP22-HiBiT) allowing alpha complementation and luminescence detection of membrane-associated PMP22 protein. These assays were screened against the NCATS Sytravon Library Collection. Miniaturization of these assays to 1536-well plate format for quantitative high throughput screening (qHTS) yielded rich data sets immediately from the qHTS assay (S16(c9) Pmp22-F2sN), when compared with data from a cell viability assay (Cell TiterGlo) to identify compounds that decreased the output signals through cellular toxicity to streamline the selection process of actives for subsequent characterization using the HiBiT assay (S16(f8) PMP22-HiBiT).\nCell viability assay in S16 Pmp22-HiBiT cells PROTOCOL TABLE (format as described by Inglese J, Shamu CE and Guy RK. 2007) SEQUENCE No. (e.g., 1, 2, 3, etc.); PARAMETER (e.g., Cells, Incubation, Reagent, etc.); VALUE and DESCRIPTION. 1. Cells. Add 500-1,000 cells in 4 uL in growth media (DMEM High Glucose, No Phenol Red media + 10% heat-inactivated FBS + 1% Pen/Strep supplemented media) per well into Greiner 1536-well white/solid bottom high base, TC-treated plates. 2. Compounds. Library compounds and controls added at 23nL per well, transferred by Pin Tool. 3. Incubation. Incubate plates at 37C, 5% CO2, 95% RH for 24 h. 4. Reagent. Add 3uL CellTiter-Glo per well of Greiner 1536-well plates. 5. Incubation. Incubate plates at room temperature for 15 min., protect from light. 6. Detector. Luminescence measured using CCD-based camera (Viewlux). NOTES (numbers refer to Sequence numbers above; values are from representative experiments) 6. Luminescence Read: Clear filter; Exposure = 1 sec, Gain = High, Speed = Slow, Binning = 2X REFERENCES: 1. Inglese J, Shamu CE and Guy RK, Reporting data from high throughput screening of small molecule libraries, Nature Chemical Biology, 2007, 3(8): 438-441. doi.org/10.1038/nchembio0807-438 2. Yasgar A, Shinn P, Jadhav A, Auld DS, Michael S, Zheng W, Austin CP, Inglese J and Simeonov A, Compound Management for Quantitative High-Throughput Screening. J. Assoc. Lab. Auto., 2008, 13: 79-89. doi: 10.1016/j.jala.2007.12.004"}
{"smiles": "COc1cccc(-n2c(SCC(=O)c3ccc(Cl)cc3)nc3c([nH]c4ccccc43)c2=O)c1", "Potency": "inactive"}
{"smiles": "COc1ccc(NC(=O)c2oc3ccccc3c2NC(=O)Cc2ccc(F)cc2)c(OC)c1", "Potency": "inactive"}
{"smiles": "COCCCNC(=O)c1ccc(-n2c(-c3ccccc3)cc3c2CCC(C)C3)cc1", "note": "(centres undefined)", "Potency": "inactive"}
{"smiles": "COCCCNC(=O)c1ccc2c(c1)N=C(C)c1c(C)ccc(C)c1S2", "Potency": "inactive"}
